Experiment [1] can be described thus: liver-stage malaria parasite growth inhibition, primary screen, cell-based, HepG2, luciferase luminescence, HepG2 viability (AID 624349; in the data active means parasite load remaining mostly below about 12%, no sharp cut-off; inactive means mostly above about 10%;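 further: 100% = mean of DMSO negative control wells on the same plate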). The note with it: P. berghei liver stage in HepG2, luciferase luminescence, concentration not given here; parasite load remaining: stronger effect = lower value; viability: measured here: HepG2 viability without parasites.
Experiment [2] in a line: Cy5 fluorescence interference with SSB-bound oligo, artefact control for HCV NS3 helicase inhibitor project, biochemical, NIH Clinical Collection, E. coli SSB (AID 743268; call rule not given here).
Experiment [3] relates to Hepatitis C virus NS3 helicase. Kind of experiment: HCV NS3 helicase inhibitors, primary screen, biochemical, fluorescence polarization, NIH Clinical Collection (AID 743270; call rule not given here). The conditions noted are these: NS3 helicase binding to Cy5-dT15 DNA, stronger effect = higher value, concentration not given here. (In general: Fluorescence polarisation rises when a labelled molecule tumbles more slowly, as on binding a larger partner.)

Experiment [4] deals with Single-stranded DNA-binding protein (Escherichia coli (strain K12)) (UniProt P0AGE0). Kind of experiment: E. coli SSB displacement from DNA, counter-screen for HCV NS3 helicase inhibitor project, biochemical, fluorescence polarization, NIH Clinical Collection (AID 743271; in the data active means inhibition above about 28%). The note with it: stronger effect = higher value, concentration not given here. For orientation: Counterscreens check selectivity or assay interference.

Experiment [5] in a line: fluorescence interference in NS3h assay format, artefact control for HCV NS3 helicase inhibitor project, biochemical, NIH Clinical Collection (AID 743272; call rule not given here;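 further: HCV NS3 helicase with a Cy5 labelled single stranded DNA probe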). The conditions noted are these: fluorescence interference counterscreen, stronger effect = lower value.
The nature of experiment [6]: modulation of C. elegans fzo-1 (AID 1259413; call rule not given here;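 further: fzo-1 mutant C. elegans worms in liquid wells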). The conditions noted are these: C. elegans fzo-1 modulator screen, mean read-out; stronger effect = higher value.
The nature of experiment [7]: sensitizers of A549 cells to miR-34 induction, primary screen, imaging, A549 dox-inducible miR-34, nuclei and caspase counts (AID 1347080;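 active means compounds whose cell count with miR-34 switched on is under 0.7 times the count with it off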). The conditions noted are these: A549 miR-34 inducible, Hoechst nuclei count, 48 h.
The nature of experiment [8]: survival rescue of mitochondrial mutant cells in low glucose, primary screen, MELAS cybrids, Rieske KO mouse fibroblasts, CellTiter-Glo (AID 1508586;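 active means mean z-score across replicates of 1.96 or higher in either the MELAS or the Rieske mutant cell line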;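 further: z relative to plate mean and SD of compound and empty wells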).
Experiment [9] is described as follows: viability rescue of complex I mutant cybrids, primary screen, cell-based, galactose medium, ATP luminescence (AID 1645843;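 active means z-score of at least 1.8 in each of two replicates, scored against plate mean and spread of sample wells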;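 further: positive z means more ATP and so rescue of galactose-driven cybrid death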). The note with it: complex I mutant cybrid cells, 72 h, stronger effect = higher value.
For the next experiment, the system named is F380Y. Kind of experiment: modulators of BK channel variants, profiling panel, selectivity assay, cell-based, U2OS BacMam, thallium flux, beta subunits (AID 1259406).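 Further: initial slope of Thallos dye fluorescence rise after thallium is added; log ratio against the mean of 0.3% DMSO vehicle wells on the same plate.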 The note with it: at 30 µM.
The next experiment concerns F380Y/beta1. The experiment is described as above. The conditions noted are these: at 30 µM.
The subject of the next experiment is F380Y/beta2Delta. The experiment is described as above. The conditions noted are these: at 30 µM.
The next experiment concerns F380Y/beta4. The description is as above. The note with it: at 30 µM.
Experiment [10] concerns the target Calcium-activated potassium channel subunit alpha-1 (Homo sapiens) + Leucine-rich repeat-containing protein 26 (Homo sapiens) (UniProt Q12791+Q2I0M4). The experiment is described as above. The note with it: F380Y/Slo1WT/gamma1, at 30 µM.
The next experiment relates to R275C. The experiment is described as above. The conditions noted are these: at 30 µM.
For another experiment, the system named is R275C/beta1. Described as above. The conditions noted are these: at 30 µM.
The subject of the next experiment is R275C/beta2Delta. Described as above. The note with it: at 30 µM.
In another experiment the test system is R275C/beta4. The description is as above. The conditions noted are these: at 30 µM.
In a further experiment the test system is R275C/Slo1WT/beta2. The experiment is described as above. The note with it: at 30 µM.
[11] abbreviates: stronger effect = lower value, cell number ratio, induced over uninduced.
Where [12] appears, read: measured here: relative caspase fold change +Dox/-Dox.
The mark [13] stands for this setting: measured here: total cells with miR-34 induction, stronger effect = lower value.
Where [14] appears, read: measured here: total cells without miR-34 induction.

Several values for one entry are separate records, joined by “and”; a condition that tells them apart may be missing. Equal entries are not always repeated. Activity calls are given as the source filed them.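 How the source made its calls, unless noted: active means thallium flux through the channel raised or lowered by more than 3 SD from vehicle-only wells, actives on both sides; inactive means the rest.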

Calcium-activated potassium channel subunit alpha-1 (Homo sapiens) + Leucine-rich repeat-containing protein 26 (Homo sapiens), sequence (Q2I0M4 whole entry, looked up, one chain of several): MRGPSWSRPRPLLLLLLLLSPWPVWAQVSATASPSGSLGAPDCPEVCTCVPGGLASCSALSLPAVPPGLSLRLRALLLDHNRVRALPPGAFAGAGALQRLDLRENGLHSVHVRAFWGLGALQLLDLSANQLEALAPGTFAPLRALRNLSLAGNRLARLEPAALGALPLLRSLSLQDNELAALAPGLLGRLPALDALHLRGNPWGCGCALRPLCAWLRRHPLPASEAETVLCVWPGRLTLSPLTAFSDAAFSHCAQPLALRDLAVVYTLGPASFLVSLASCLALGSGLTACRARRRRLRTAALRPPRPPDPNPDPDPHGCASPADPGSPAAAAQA

As a reminder, the viability is a read-out of living cells in per cent, often relative to untreated cells. As usually defined, the inhibition is the relative decrease from the control value, in per cent. Regarding `COc1ccc2[nH]c(S(=O)Cc3ncc(C)c(OC)c3C)nc2c1` (stereo unspecified), the parasite load remaining in experiment [1] is 75.4% (inactive). In [1], this compound had a viability of 78.3%. Further, the fluorescence ratio in experiment [2] is 1.05 (inactive); in experiment [5], 1.01 (inactive). In addition, the inhibition in [3] was -1.19% (inactive); in experiment [4] it was -0.1% (inactive). In addition, in [6], the mean signal was 220 (inactive). Further, the fold change in [7] (setting [11]) was 1.06 (inactive) and 1.02 (inactive); in [7] (setting [12]), 1.73 and 0.384. Besides, the cell count was 9290 and 8180 in experiment [7] (setting [13]); 8760 and 8050 in [7] (setting [14]). In addition, the z-score was -0.201 (inactive) in [8] (MELAS cybrid survival, CellTiter-Glo 48 h, stronger effect = higher value); 0.0948 in [8] (Rieske KO mouse fibroblast survival, CellTiter-Glo 72 h); 0.665 (inactive) in [9]. In addition, the log fold change Tl+ flux in the experiment with F380Y is 0.0414 (inactive); in the experiment on F380Y/beta1, 0.0445 (inactive); in the experiment with F380Y/beta2Delta it was -0.007 (inactive); in the experiment with F380Y/beta4, 0.0255 (inactive); in experiment [10], 0.0493 (inactive); in the experiment with R275C, -0.061 (inactive). The log fold change Tl+ flux is 0.0126 (inactive) in the experiment with R275C/beta1, 0.00561 (inactive) in the experiment with R275C/beta2Delta, 0.0354 (inactive) in the experiment with R275C/beta4 and 0.0116 (inactive) in the experiment on R275C/Slo1WT/beta2.
Take `CC(Cc1ccc(O)c(O)c1)(NN)C(=O)O` (stereo unspecified): the parasite load remaining in experiment [1] is 41.4% (inactive) and 31.2% (inactive). Moreover, in [1], the viability was 97.1% and 84.8%. In addition, the fluorescence ratio in experiment [2] is 1.04 (inactive); in [5], 1.05 (inactive). For the same compound, the inhibition in [3] is -2.27% (inactive); in experiment [4], -0.48% (inactive). Besides, the mean signal in experiment [6] was 254 (inactive). For the same compound, the fold change in experiment [7] (setting [11]) was 0.911 (inactive) and 0.909 (inactive); in experiment [7] (setting [12]) it was 2.2 and 3.05. For the same compound, the cell count in [7] (setting [13]) is 9190 and 11400; in [7] (setting [14]), 10100 and 12600. In addition, the z-score in [9] was -1.27 (inactive). Besides, the log fold change Tl+ flux is -0.0414 (inactive) with F380Y; 0.04 (inactive) with F380Y/beta1; 0.0399 (inactive) in the experiment on F380Y/beta2Delta; 0.0475 (inactive) in the experiment with F380Y/beta4; 0.00594 (inactive) in [10]; 0.0956 (active) in the experiment on R275C. Further, the log fold change Tl+ flux with R275C/beta1 is 0.024 (inactive); in the experiment on R275C/beta2Delta it was 0.0162 (inactive); with R275C/beta4, -0.024 (inactive); in the experiment on R275C/Slo1WT/beta2 it was -0.00513 (inactive).
`COC(=O)C[C@](O)(CCCC(C)(C)O)C(=O)O[C@@H]1C(OC)=C[C@]23CCCN2CCc2cc4c(cc2[C@H]13)OCO4`: the fluorescence ratio in [2] was 1 (inactive); in experiment [5] it was 0.99 (inactive). The figures for the inhibition in [3] and in [4] were -0.22% (inactive) and 1.18% (inactive), respectively. Also, the mean signal in experiment [6] was 211 (inactive). For the same compound, the figures for the fold change in experiment [7] (setting [11]) and in experiment [7] (setting [12]) were 1.08 (inactive) and 1.16, respectively. For the same compound, the figures for the cell count in experiment [7] (setting [13]) and in experiment [7] (setting [14]) were 1670 and 1550, respectively. The z-score in experiment [9] was -0.84 (inactive). The log fold change Tl+ flux is 0.0231 (inactive) in the experiment with F380Y; -4.2e-05 (inactive) in the experiment with F380Y/beta1; -0.00992 (inactive) in the experiment with F380Y/beta2Delta; 0.013 (inactive) in the experiment with F380Y/beta4; -0.0674 (inactive) in experiment [10]; -0.0969 (inactive) in the experiment on R275C. Also, the log fold change Tl+ flux in the experiment with R275C/beta1 is -0.0403 (inactive); in the experiment on R275C/beta2Delta, -0.0559 (inactive); in the experiment on R275C/beta4, -0.045 (inactive); with R275C/Slo1WT/beta2 it was 0.0211 (inactive).

Values taken from PubChem BioAssay.
